Drawing on PubChem BioAssay AID1117361 (Southern Research Institute, 2015), this text covers outcome for 111 molecules.

Out of some 3,600 compounds screened, about 900 (25%) were called active. The rule behind the calls is not given here. A selection follows. Where a call stands in place of a potency, no number is given. Potency and affinity values are given separately.

The test deals with Protein Tat (Human immunodeficiency virus type 1 group M subtype B (isolate HXB2)) (UniProt P04608). The experiment in a line: inhibitors of Tat binding to TAR RNA, dose response, counter-screen for Vif-APOBEC3G degradation inhibitor project, biochemical, fluorescence polarization, FAM-labeled TAR RNA (AID 1117361). The note with it: outcome: dose series up to 100 µM unless noted; series mostly up to 100 µM. In general terms: A counterscreen serves to expose hits that act by an unwanted route or on another target.
Regarding `O=C(CN(c1ccc(F)cc1)S(=O)(=O)c1ccc2c(c1)OCCO2)NCc1ccccn1`, the molecule was called inactive.

As to `COc1ccc(N(CC(=O)NCc2ccccc2C)S(=O)(=O)c2ccc(C)cc2)cc1OC`, the result was inactive.

For `NNC(=O)c1ccc(N2CCc3ccccc32)c([N+](=O)[O-])c1`, the molecule was called inactive.

Turning to `O=C(NCc1ccncc1)c1cnccn1`, the molecule was classed as inactive.

On to `COC(=O)c1ccc(NC(=S)NCCC2=CCCCC2)cc1`, for which the outcome was inactive.

As for `CC(=O)Nc1ccc(NC(=O)C(C)OC(=O)CCc2c[nH]c3ccccc23)cc1` (stereo unspecified), the result was inactive.

Regarding `C/C(=N\NC(=O)c1cnccn1)c1ccc([N+](=O)[O-])cc1`, the result was inactive.

For the molecule `C=CCN(CC=C)C(=S)NC(=O)c1ccc([N+](=O)[O-])cc1`, the outcome was inactive.

On to `CC1=CC(C)(C)N=C(Nc2nc(C)c3cc(C)cc(C)c3n2)N1`, for which the outcome was inactive.

For the molecule `O=C(C/C=N/OCc1c(Cl)cccc1Cl)c1ccc(Cl)cc1`, the result was inactive.

For `CC(C)(C)OC(=O)N1CCCC1C(=O)N1CCc2ccccc21` (stereo unspecified), the molecule was classed as inactive.

As for `O=[N+]([O-])c1ccc2nc(-c3ccccc3)oc2c1`, the outcome was inactive.

For the molecule `CC(=O)c1cc2c(cc1NC(=O)CSc1nc3ccccc3o1)OCO2`, the call was inactive.

For the molecule `CC(=O)NNC(=O)C(O)(c1ccccc1)c1ccccc1`, the call was inactive.

As to `CC(C)c1ccc(S(=O)(=O)/N=C2/C=CC(=O)c3ccccc32)cc1`, the call was inactive.

Turning to `CCc1ccc(S(=O)(=O)/N=C2\C=CC(=O)c3ccccc32)cc1`, the molecule was classed as inactive.

As for `CN(C)c1ccc(NC(=O)Nc2cccc(Cl)c2)cc1`, the result was inactive.

With `COc1ccc(C(=O)N2CCCN(C)CC2)cc1S(=O)(=O)N1CCCc2ccccc21`, the result was inactive.

Regarding `COC(=O)C1=C(C)NC(=O)NC1c1ccc2c(c1)OCO2` (stereo unspecified), the molecule was called inactive.

For `Cc1ccc(CCNC(=O)C2CCN(S(=O)(=O)c3ccc4c(c3)CCC(=O)N4)CC2)cc1`, the molecule was called inactive.

Take `CC1CCCC(NC(=O)C2CCC(CNc3c(N4CCCC4)c(=O)c3=O)CC2)C1C` (stereo unspecified): the result was inactive.

On to `COc1ccc(C(=O)OCC(=O)c2c(N)n(C)c(=O)n(C)c2=O)cc1OC`, for which the result was inactive.

On to `CCOC(=O)c1c(C)[nH]c(C(=O)COC(=O)CN2C(=O)C3CCCCC3C2=O)c1C` (stereo unspecified), for which the molecule was classed as inactive.

With `COc1ccc(CC(=O)Oc2ccc(F)c(F)c2)cc1S(=O)(=O)N1CCOCC1`, the molecule was classed as inactive.

For the molecule `CC1(C)CCN(Cc2ccccc2)C1CC#N` (stereo unspecified), the molecule was classed as inactive.

With `COC(=O)c1cnn2c(C)c(Cc3cccc(F)c3)c(C)nc12`, the molecule was called inactive.

As to `COC(=O)C1CCN(C(=O)NC(C)(C)C)CC1`, the call was inactive.

As for `COc1cc2oc3ccccc3c2cc1N(CC(=O)N(C)C)S(=O)(=O)c1ccccc1`, the outcome was inactive.

For the molecule `CCOc1cc(C2NC(=O)NC(C)=C2C(=O)NCc2ccccc2)c(Cl)cc1O` (stereo unspecified), the molecule was classed as inactive.

For `O=C(O)c1ccc(S(=O)(=O)c2ccc3c(c2)C(=O)N(Cc2ccco2)C3=O)cc1`, the call was inactive.

In the case of `O=C1c2ccccc2C(=O)N1CCC(c1ccc(F)cc1)c1ccco1` (stereo unspecified), the outcome was inactive.

As to `c1ccc(Cn2nnnc2-c2ccco2)cc1`, the molecule was classed as inactive.

With `Cn1c(N)c(C(=O)CCl)c(=O)n(Cc2ccccc2)c1=O`, the result was inactive.

With `CC1CCCCN1C(=O)c1ccc(S(=O)(=O)N2CCCCC2C)cc1` (stereo unspecified), the result was inactive.

In the case of `COCCn1c(COc2cccc(OC)c2)nnc1SCC(=O)N1CCOCC1`, the molecule was classed as inactive.

Regarding `NC(=O)C[C@@H]1N[C@]2(C(=O)Nc3ccccc32)[C@@H]2C(=O)N(c3cc(C(F)(F)F)ccc3Cl)C(=O)[C@H]12`, the call was inactive.

Take `CCn1c(C(=O)OC)cc2c1ccn2-c1ccc(F)cc1`: the molecule was classed as inactive.

On to `Cc1cccc(N(C(=O)c2ccc(Cl)cc2)C2CS(=O)(=O)CC2OC(=O)c2ccc(Cl)cc2)c1` (stereo unspecified), for which the molecule was called inactive.

As for `O=C(CSc1nncs1)NC(=O)NCc1ccccc1`, the call was inactive.

`COc1ccccc1C(=O)C1CCCN(Cc2ccc3c(c2)OCCO3)C1` (stereo unspecified): the molecule was called inactive.

As for `COC(=O)c1c(C)[nH]c(C(=O)CSc2ccc(Cl)cc2)c1C`, the outcome was inactive.

As to `Cn1nccc1NC(=O)Nc1ccc(Cl)cc1`, the call was inactive.

In the case of `CC(C)(C)c1ccc(NC(=O)N2CCN(c3ccc([N+](=O)[O-])cn3)CC2)cc1`, the molecule was called inactive.

As for `Cn1nc(C(=O)OCC(=O)N2CCc3ccccc32)c2ccccc2c1=O`, the outcome was inactive.

For the molecule `Cc1ccc(C2(C(F)(F)F)NC(=O)N3CCN=C3S2)cc1` (stereo unspecified), the result was inactive.

Turning to `Cc1nc(N2CCN(Cc3ccccc3)CC2)nc2c1C(=O)CCC2`, the molecule was called inactive.

For the molecule `CCOc1ccc(NC(=O)CCS(=O)(=O)c2ccc(Br)cc2)cc1`, the outcome was inactive.

Consider `COc1ccc(Cl)cc1NC(=O)CCS(=O)(=O)c1ccc(Br)cc1`, for which the molecule was classed as inactive.

Regarding `CCOc1ccccc1NC(=O)CCS(=O)(=O)c1ccc(Br)cc1`, the molecule was called inactive.

With `O=C(CCS(=O)(=O)c1ccc(Br)cc1)NCCc1ccccc1`, the molecule was called inactive.

Take `CCc1cccc(NC(=O)CCS(=O)(=O)c2ccc(Br)cc2)c1`: the result was inactive.

For the molecule `NS(=O)(=O)c1ccc(CCNC(=O)CCS(=O)(=O)c2ccc(Br)cc2)cc1`, the outcome was inactive.

For `Cc1ccccc1OCCC(=O)Nc1ccccc1C(=O)NC1CC1`, the outcome was inactive.

Consider `OC(c1ccc(Cl)cc1)C(O)c1nc2ccccc2[nH]1` (stereo unspecified), for which the call was inactive.

For the molecule `CCCCOc1ccc(C(=O)NCC(=O)NCC(=O)OCC)cc1`, the molecule was classed as inactive.

As for `CCCCn1nc(C(=O)O)ccc1=O`, the call was inactive.

As for `COc1ccc(CNC(=O)c2sc3nc4c(c(C(F)(F)F)c3c2N)CCC4)cc1OC`, the result was inactive.

As for `CC(=O)Nc1ccc(NC(=O)C(C)OC(=O)CC23CC4CC(CC(Br)(C4)C2)C3)cc1` (stereo unspecified), the result was inactive.

For the molecule `CC1CCCN(CC(O)CN2CCN(CC(O)CN3CCCC(C)C3)C(C)C2)C1` (stereo unspecified), the molecule was classed as inactive.

In the case of `COC(=O)C1C(O)=C(C=Nc2ccc(N)cc2)C(=O)CC1(C)C` (stereo unspecified), the call was inactive.

Turning to `CCCC(=O)C1=C(N(C)c2ccccc2)CC(C)(C)CC1=O`, the molecule was called inactive.

Regarding `CCCc1n[nH]c2c1C(=O)C(C(=O)OC)C(C)(C)C2` (stereo unspecified), the call was inactive.

Take `O=C(Nc1nnc(SCc2c(Cl)cccc2Cl)s1)c1cccc([N+](=O)[O-])c1`: the call was inactive.

With `CCOC(=O)N1CCC(Nc2c(-c3ccc(C)cc3)c(=O)c2=O)CC1`, the molecule was classed as inactive.

For the molecule `O=C(Cn1cnc2c(cnn2-c2ccc(F)cc2)c1=O)N1CCN(c2ccccc2)CC1`, the call was inactive.

Turning to `COc1cc(C2Nc3cccc4cccc(c34)N2)cc(OC)c1OC(C)=O`, the molecule was called inactive.

In the case of `COc1cc(C)c(C2NC(=O)c3ccccc3N2)cc1C` (stereo unspecified), the molecule was called inactive.

Turning to `CCOC(=O)c1sc(C)c2c(=O)n(CCc3ccccc3)nnc12`, the outcome was inactive.

For the molecule `O=C(/C=C/Nc1ccccc1Br)c1ccccn1`, the molecule was called inactive.

Consider `Cc1ccc(C)c(S(=O)(=O)Nc2ccccc2C(=O)Nc2ccccc2N2CCOCC2)c1`, for which the molecule was classed as inactive.

In the case of `COc1ccccc1NS(=O)(=O)c1cc(C(=O)NCCN2CCOCC2)ccc1Cl`, the outcome was inactive.

Consider `COc1cccc(OC)c1C(=O)Nc1cc(Cl)ccc1N1CCOCC1`, for which the molecule was classed as inactive.

As to `O=C(CSc1ncn[nH]1)Nc1c(Br)cc([N+](=O)[O-])cc1Br`, the outcome was inactive.

Regarding `CCOc1cc(NC(=S)NCC(C)C)c(OCC)cc1NC(=O)c1cccs1`, the molecule was classed as inactive.

With `O=C(CSc1ncn[nH]1)Nc1nc(-c2ccccc2)ns1`, the molecule was classed as inactive.

For the molecule `CN1CCN(S(=O)(=O)Cc2ccc(Cl)cc2)CC1`, the call was inactive.

With `O=C(NCc1ccccc1)/C(=C/c1ccc(OC(F)F)cc1)c1ccccc1`, the result was inactive.

With `O=C(CCS(=O)(=O)c1ccc(Br)cc1)N1CCN(c2ccc(F)cc2)CC1`, the result was inactive.

`Cc1ccc(C(C)C)c(OCCCN2CC(C)OC(C)C2)c1` (stereo unspecified): the molecule was called inactive.

`COC(=O)c1ccccc1NC(=O)CSCC(=O)Nc1ccccc1`: the outcome was inactive.

Consider `COC(=O)c1ccccc1NC(=O)C(C)Oc1ccccc1` (stereo unspecified), for which the molecule was classed as inactive.

With `Cc1nnc(-c2cnn(C)c2N)n1Cc1ccc(Cl)cc1`, the molecule was called inactive.

As to `COc1cc(/C=C2\CC/C(=C\c3cc(OC)c(O)c(OC)c3)C2=O)cc(OC)c1O`, the outcome was inactive.

On to `COc1cc(C(=O)OCCN2CCCCC2)ccc1O`, for which the molecule was classed as inactive.

As to `CC12C(=O)N(c3ccccc3C(=O)O)C(=O)C1C1C=CC2C1` (stereo unspecified), the call was inactive.

On to `Cc1nc2ccccc2c2oc(C(=O)N3CCN(C(=O)c4ccco4)CC3)cc12`, for which the molecule was classed as inactive.

In the case of `Cc1cc(C(=O)N2CCN(CCc3ccccc3)CC2)no1`, the molecule was classed as inactive.

`CC(=O)c1c(C)[nH]c(C(=O)Nc2ccc(C)c(C)c2)c1C`: the molecule was called inactive.

As for `CN(C)c1ccc(/C=C/C#N)cc1`, the molecule was called inactive.

For `CCC(C(=O)Nc1cc(C(=O)O)ccc1C)c1ccccc1` (stereo unspecified), the outcome was inactive.

Turning to `Cc1ccc(S(=O)(=O)N2CCCCC2)cc1C(=O)Nc1ccc2cn[nH]c2c1`, the outcome was inactive.

Turning to `CCC(C)NC(=O)Cc1cn(C)c2ccccc12` (stereo unspecified), the molecule was classed as inactive.

In the case of `CCc1nnc(NC(=O)CC(CN(C)S(=O)(=O)c2ccccc2)c2ccccc2)s1` (stereo unspecified), the molecule was classed as inactive.

In the case of `C#CCSc1nnc(-c2sc3ccccc3c2Cl)o1`, the molecule was classed as inactive.

Take `O=C(CCCCCN1C(=O)c2ccccc2C1=O)Nc1nccs1`: the call was inactive.

With `Cc1ccc(NC(=O)CCC(=O)NNC(=O)COc2cccc3ccccc23)c(C)c1`, the outcome was inactive.

For the molecule `CCCCOC(=O)CCCN1C(=O)/C(=C2\SC(=S)N(CCCC(=O)OCCCC)C2=O)SC1=S`, the molecule was classed as inactive.

Turning to `O=C(O)CCCN1C(=O)/C(=C\C(Cl)=C\c2ccccc2)SC1=S`, the call was inactive.

For the molecule `O=C(CCn1c(=S)oc2ccccc21)Nc1ccc2c(c1)OCCO2`, the call was inactive.

Regarding `CCc1ccccc1NNC(=O)CCc1ccccc1`, the molecule was classed as inactive.

Regarding `CN(CC(=O)Nc1ccccc1Cl)C(=O)Cn1cc(C(F)(F)F)cc(Cl)c1=O`, the call was inactive.

With `Cc1ccc(C)c(NC(=O)CSc2ncnc3nc[nH]c23)c1`, the molecule was classed as inactive.

Regarding `CC(C)(C)c1ccc(-c2nnc(SCCC#N)n2C2CCCC2)cc1`, the call was inactive.

As for `Cc1nc(C)c2c(c1C(F)(F)F)-c1ccccc1C2(F)F`, the molecule was called inactive.

With `O=c1[nH][nH]c(=O)c2nc(Nc3ccccc3)ncc12`, the call was inactive.

As for `CCc1nc(NCC2CCCN2CC)c2nnn(Cc3ccccc3F)c2n1` (stereo unspecified), the molecule was classed as inactive.

In the case of `CCN1CCN(C(=O)C2COc3ccccc3O2)CC1` (stereo unspecified), the molecule was classed as inactive.

With `Cc1ccc(N=Nc2ccc(N)cc2C)c(S(N)(=O)=O)c1`, the result was inactive.

Regarding `Cc1c(C(=O)O)oc2ccc(S(=O)(=O)N3CCC(C)CC3)cc12`, the result was inactive.

In the case of `CCOC(=O)CNc1nc2ccccc2n2c(C)nnc12`, the molecule was called inactive.

On to `CC(C)c1nc2ccccc2n1CCC(=O)O`, for which the molecule was called inactive.
